Screens as filed in PubChem BioAssay.
Pol beta inh – DNA polymerase beta (human) inhibition; P06746; Pol beta primer extension/strand displacement, fluorescence kinetic; Potency, µM (titrated, usually from 114 µM), hits mostly inhibitors; actives 1.3% (n = 340,000); AID 485314
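Enzyme-only controls used 10 nM Pol beta; buffer lacking enzyme served as negative control. Compound preincubated 15 min, then 50 nM substrate added; 0 and 10 min reads at room temperature.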
POLH inh – inhibitors of human DNA polymerase eta; Q9Y253; recombinant Pol eta, fluorescent DNA replication assay; Potency, µM (top dose mostly 114 µM), actives largely listed as inhibitors; actives 1.2% (n = 390,000); AID 588591
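Fluorescent replication assay: 50 nM final substrate added after a 15 min room-temperature compound preincubation with 10 nM enzyme. Signal taken at 0 min and again at 10 min.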
POLK inh – blocks human DNA polymerase kappa activity; Q9UBT6; purified Pol kappa, fluorescent DNA synthesis assay, 10 min; Potency, µM (doses to about 107 µM), usual class: inhibitors; actives 0.53% (n = 400,000)
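50 nM final substrate added after 15 min RT preincubation of 10 nM Pol kappa with compound; fluorescence read at 0 and 10 min.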
POLI inh – inhibitors of human DNA polymerase iota; Pol iota fluorescent replication assay, 10 min; actives 1% (n = 390,000); Potency, µM (doses to about 115 µM), actives largely listed as inhibitors; Q9UNA4
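Pol iota at 10 nM preincubated 15 min with compounds at room temperature; reaction started with fluorescent substrate, 50 nM final. Fluorescence read kinetically at 0 and 10 min; buffer-only wells as negative control.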
PI5P4K alpha inh – blocks human PI5P4K alpha kinase activity | P48426 | PI5P4Kalpha enzyme, ADP-Glo luminescence, 60 min; hits give low values | max response, % | actives 1.2% (n = 330,000) | AID 652105; active = max response of -50% or lower; inconclusive = between -30% and -50%; inactive = -30% or higher; also: value at the top dose of about 77 µM
Target sequence (P48426 whole entry, looked up): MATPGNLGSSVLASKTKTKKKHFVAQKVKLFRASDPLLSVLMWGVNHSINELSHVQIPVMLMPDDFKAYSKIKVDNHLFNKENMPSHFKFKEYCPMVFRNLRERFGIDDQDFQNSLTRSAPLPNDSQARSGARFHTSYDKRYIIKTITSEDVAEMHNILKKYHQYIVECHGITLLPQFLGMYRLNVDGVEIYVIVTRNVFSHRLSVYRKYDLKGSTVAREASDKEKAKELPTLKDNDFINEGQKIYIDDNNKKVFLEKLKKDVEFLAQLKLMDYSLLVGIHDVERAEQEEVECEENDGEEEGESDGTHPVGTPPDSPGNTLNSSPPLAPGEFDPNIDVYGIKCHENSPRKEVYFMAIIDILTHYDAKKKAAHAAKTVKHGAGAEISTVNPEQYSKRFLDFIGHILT
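Compounds were pin-transferred onto PI5P4Kalpha and substrate in HEPES pH 7.4 buffer with EGTA, CHAPS and 5% DMSO. ATP (5 microM final) started the reaction, which ran 60 minutes at room temperature before ADP-Glo detection.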
WRN helicase inh – inhibitors of human WRN helicase | Q14191 | WRN helicase unwinding, fluorescent forked duplex, kinetic | Potency, µM (highest dose often 114 µM), usual class: inhibitors | actives 0.46% (n = 360,000) | AID 651768; also: nearly all actives have a fitted effect of over 55% in size
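WRN at 20 nM final was preincubated with compound for 15 min at room temperature; reaction started with 100 nM forked duplex oligonucleotide carrying fluorophore and quencher plus 2 mM ATP (final). Unwinding followed kinetically by red fluorescence (ex 525/em 598 nm).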
A number is an active result; n = inactive; u = inconclusive; x = not tested or not shown; [ ] = remark or other dose. Sampled rows, rich in hits. Any-hit rate of the full collection: about 2.8%. Unless noted, calls follow the shape of the dose curve; as a rule, active = well fitted curve in the direction sought with a large enough effect; inconclusive = small, poorly fitted or top-dose-only effect, or another doubt; inactive = no such curve, though single readings can be large; an effect the other way counts as inactive or inconclusive.

SMILES	Pol beta inh	POLH inh	POLK inh	POLI inh	PI5P4K alpha inh	WRN helicase inh
N#CC1=C(N)SC(N)=C(C#N)C1CCc1ccccc1	n	n	u	n	-84	n
Cc1ccc(NC(=O)Cn2nnc(-c3nc(-c4ccc(Cl)cc4)no3)c2N)cc1C	n	n	n	n	x	x
Cc1cc(NC(=O)CSc2n[nH]c(N)n2)no1	n	n	n	n	n	n
O=C(O)c1ccc2c(ccc3nn(-c4ccc(/C=C/c5ccc(-n6nc7ccc8cc(C(=O)O)ccc8c7n6)cc5[S+](=O)([O-])[O-])c([S+](=O)([O-])[O-])c4)nc32)c1	x	x	1.8µM	u	x	x
Cn1c(SCC(=O)c2ccc(O)c(O)c2)nnc1-c1cccs1	3.5µM	22µM	79µM	28µM	n	u
CC(=O)N1CCn2c3c(c(=O)c4cc(C)ccc42)CCC31 (centres undefined)	n	n	n	22µM	n	n
O=C(CSc1ccc(Cl)cc1)Nc1ccc(-c2nc3ccccc3[nH]2)cc1	32µM	u	n	n	u	n
O=C(Nc1nnc(S(=O)(=O)N2CCCCC2)s1)c1cccc(Br)c1	n	44.7µM	n	u	n	n
COc1ccc(OC)c(S(=O)(=O)NCC(c2cccs2)S(=O)(=O)c2ccc(F)cc2)c1 (centres undefined)	n	n	n	n	x	x
COc1ccc2nc(N3CCN(C(=O)C4CC4)CC3)sc2c1	n	n	n	n	x	x
O=C(O)CCc1ccc(-c2ccc(F)cc2)n1CC(=O)O	n	11µM	n	u	n	n
CCOC(=O)c1c(NC(=O)C2C3C=CC(C3)C2(C)C(=O)O)sc2c1CCCC2 (centres undefined)	22µM	20µM	u	n	n	n
COc1ccc(CCn2c(=S)[nH]c(=O)c3nccnc32)cc1OC	x	x	n	n	x	x
Nc1nonc1C(=O)NCCNCc1cccc(Cl)c1Cl	n	n	n	n	x	x
COc1ccc2c3c(cccc13)N(C)N=C2C	n	u	n	3.16µM	n	u
COc1ccc(-n2c(SCC(=O)NCc3ccccc3)nc3n[nH]c(C)c3c2=N)cc1	n	n	n	n	x	x
CCCC(=O)OCCNc1cc(SCc2ccco2)c2nonc2c1[N+](=O)[O-]	11.2µM	11.2µM	35.5µM	2.51µM	-60.5	35.5µM
COc1ccccc1CC(Cc1nc2ccccc2[nH]1)c1nc2ccccc2[nH]1 (centres undefined)	n	n	n	n	n	n
CCCN(C(=O)c1c(C)oc2ncn(CC(C)C)c(=O)c12)c1ccccc1C	n	n	n	n	x	x
O=C1C=CC(=O)N1c1ccc2ccccc2c1	x	n	n	n	n	50µM
O=C(O)c1ccc(S(=O)(=O)N2CCC(n3nnc4cc(C(F)(F)F)ccc43)CC2)cc1	n	n	n	n	n	n
CC(=O)Nc1ccccc1OCc1cc(=O)n2c(C)csc2n1	n	n	n	n	x	x
CCc1ccc(-c2nc(CS(=O)CC(=O)NCCc3ccc(C)cc3)c(C)o2)cc1 (centres undefined)	u	n	n	n	x	x
COc1cccc(CNC(=O)c2sc3ncccc3c2-n2c(C)ccc2C)c1OC	n	n	n	n	x	x
COc1cccc(NC(=O)NNC(=O)CCc2ccc(O)c(O)c2)c1	n	n	25.1µM	39.8µM	n	n
Cc1ccc(S(=O)(=O)Nc2ccc(O)c3ccccc23)c(C)c1	n	n	n	u	n	50.1µM
CC(C)Cc1nnc(NC(=O)c2cc3c(s2)CCC3)s1	n	n	u	28.2µM	n	n[11.6 µM]
